Screening results deposited in PubChem BioAssay by several laboratories.
Hits are enriched below; roughly 1.4% of the tested compounds scored in any of these assays.
GALR2 agonist: agonists of human galanin receptor 2 (GALR2); O43603; GALR2-expressing cells, agonist activation read-out; activation, % (test concentration not listed); 140,000 tested, 0.48% active; in the data active = activation above about 5%, passing the limit was not always enough;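 also: 0% = vehicle buffer wells and 100% = reference agonist at full effect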
S1P2 agonist: activates the human S1P2 receptor | O95136 | S1P2-expressing cell line, agonist reporter read-out | activation, % at 4.5 µM | 97,000 tested, 0.46% active | AID 729; in the data active = activation above about 16%;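 also: 0% = vehicle low control and 100% = maximal reference agonist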
Target sequence (O95136 whole entry, looked up): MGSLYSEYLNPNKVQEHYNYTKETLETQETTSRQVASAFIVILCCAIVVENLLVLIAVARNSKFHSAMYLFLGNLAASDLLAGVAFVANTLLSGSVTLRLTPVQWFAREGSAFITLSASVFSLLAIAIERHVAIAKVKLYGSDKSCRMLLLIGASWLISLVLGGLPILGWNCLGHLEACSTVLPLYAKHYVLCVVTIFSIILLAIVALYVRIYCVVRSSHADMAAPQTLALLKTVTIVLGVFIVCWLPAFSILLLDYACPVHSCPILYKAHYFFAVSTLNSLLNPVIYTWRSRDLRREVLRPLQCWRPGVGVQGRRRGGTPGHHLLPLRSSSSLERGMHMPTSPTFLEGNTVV
PTPN22 act: LYP (human) phosphatase activation; Q9Y2R2; recombinant LYP, DiFMUP fluorescence; 0 = plate median, 100 = signal doubled; activation, % at 2 µM; 96,000 tested, 0.11% active; AID 697;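 active = activation at 2 µM above a set limit, the mean plus 5 SD, cut at about 37% in these data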
S1P2 blocker: S1P2 (human) receptor antagonism; cell-based S1P2 antagonist assay, inhibition at 5 uM; inhibition, % at 5 µM; 97,000 tested, 0.21% active; AID 736; O95136; in the data active = inhibition above about 45%;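 also: CRE beta-lactamase reporter cells expressing human S1P2 stimulated with S1P; 0% = agonist at EC80 alone and 100% = agonist plus reference antagonist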
LYP inh 2: LYP (human) phosphatase inhibition; recombinant LYP catalytic domain, DiFMUP fluorescence; inhibition, % at 2 µM; 96,000 tested, 0.21% active;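 active = inhibition at 2 µM at or above a set limit, the screen mean plus 3 SD, cut at about 24% in these data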;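 also: 0% = DMSO with enzyme and 100% = enzyme fully blocked by orthovanadate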
GALR2 blocker: blocks the human galanin receptor 2; O43603; GALR2-expressing cells, antagonist mode; inhibition, % at 4 µM; 140,000 tested, 0.39% active; AID 828; in the data active = inhibition above about 27%;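 also: cells stimulated with galanin 1-16 at roughly its EC80; 0% = agonist challenge control and 100% = basal control without agonist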
LYP act confirm: LYP (PTPN22) phosphatase activation confirmation; 100 tested, under 10 active; AID 1031; activation, % at 2 µM; shares compounds with PTPN22 act; Recombinant LYP, DIFMUP fluorescence; zero set by plate's median compound well; call rule not given here
The depositor's hits bear a star; . = not tested or not shown.

SMILES	GALR2 agonist	S1P2 agonist	PTPN22 act	S1P2 blocker	LYP inh 2	GALR2 blocker	others
CC(C)CNC(=O)c1c(N)n(Cc2ccc3c(c2)OCO3)c2nc3ccccc3nc12	40*	67*	-11	-140	13	-37
Nc1c(C(=O)NCc2ccco2)c2nc3ccccc3nc2n1CCN1CCCCC1	8	28*	-3	-1	-1	-11
COc1ccc(Cn2c(N)c(C(=O)NCc3ccco3)c3nc4ccccc4nc32)cc1OC	2	7	-6	-21	5	-9
CSc1ncc(/C=C2/C(=O)NC(=O)N(c3ccc(C(C)C)cc3)C2=O)cn1	5.1*	.	.	.	.	-2
CC(C)OCCCNC(=O)c1c(N)n(Cc2cccs2)c2nc3ccccc3nc12	29*	.	.	.	.	-11
CC1CCN(S(=O)(=O)c2ccc(NN=C(C#N)C#N)cc2)CC1	-3	-7	-24	6	26*	2
CC(C)c1ccc(N2C(=O)NC(=O)/C(=C/c3cnc(-c4ccccc4)nc3)C2=O)cc1	1	.	.	.	.	-8
CSCc1nnc2n1-c1ccc(Cl)cc1C(c1ccccc1)=NC2	0	.	.	.	.	-5
Cc1ccc(S(=O)(=O)NC(Cc2cnc[nH]2)C(=O)O)cc1 (stereo not given)	0	.	.	.	.	-4
C[C@H]1CCC/C=C/C2C[C@H](O)CC2[C@H](O)/C=C/C(=O)O1 (stereo not given in full)	-1	.	.	.	.	49*
CC(C)OC(=O)c1c(N)n(Cc2ccco2)c2nc3ccccc3nc12	1	-1	-11	2	10	0
Cc1cccc(N2C(=O)NC(=O)/C(=C\c3cccn3-c3ccc(Cl)cc3)C2=O)c1	-1	-6	7	56*	-3	8
CC(C)CCC1(CN2CCCC2=O)C(=O)NC(=O)NC1=O	-2	-4	39*	2	-36	13	LYP act confirm=5
C/C(=N\N1CCN(C)CC1)c1c(O)[nH]c(=O)[nH]c1=O	0	.	.	.	.	-9
Cc1cccc(C)c1OP(N)(=O)OCC(F)(F)F (stereo not given)	-1	.	.	.	.	3
C[C@H]1CCC[C@@H](O)CCC/C=C/c2cc(O)cc(O)c2C(=O)O1	-4	-5	-11	10	10	11
COCCNC(=O)c1c(N)n(CCC(C)C)c2nc3ccccc3nc12	16*	16*	-12	-34	14	-13
O=C1NC(=O)C(=Cc2cn(CCOc3ccc4c(c3)OCO4)c3ccccc23)C(=O)N1	0	-2	-26	-7	26*	-1
Cc1ccc[n+](CC(O)Cn2c3ccccc3c3ccccc32)c1 (stereo not given)	-1	.	.	.	.	-3
CCn1nc(-c2ccccc2)nc2c(=O)n(C)c(=O)nc1-2	4	.	.	.	.	95*
CCCNC(=O)c1c(N)n(Cc2ccc3c(c2)OCO3)c2nc3ccccc3nc12	0	14	2	-5	-4	-25
O=c1[nH]c(=S)n(-c2ccccc2)c(O)c1/C=N/N1CCOCC1	-1	.	.	.	.	-11
CCCC1COC(Cn2cncn2)(c2ccc(Cl)cc2Cl)O1 (stereo not given)	-5	-3	-61	5	62*	-7
Nc1c(C(=O)OCC2CCCO2)c2nc3ccccc3nc2n1Cc1cccs1 (stereo not given)	0	1	8	-11	-4	15
Nc1c(C(=O)NC2CCCC2)c2nc3ccccc3nc2n1CC1CCCO1 (stereo not given)	33*	44*	6	-56	-9	-13
SMILES	GALR2 agonist	S1P2 agonist	PTPN22 act	S1P2 blocker	LYP inh 2	GALR2 blocker	others
CC(C)CNC(=O)c1c(N)n(Cc2ccco2)c2nc3ccccc3nc12	17*	33*	-9	-65	12	-24
CCCCCCn1c(O)c(C(C)=NC)c(=O)[nH]c1=O	0	-2	-9	-19	10	0
O=C1NC(=O)N(c2ccc3c(c2)OCO3)C(=O)/C1=C/c1ccc(N2CCCC2)o1	-2	.	.	.	.	0
CN1/C(=C\C=C\C2=[N+](C)c3ccc4ccccc4c3C2(C)C)C(C)(C)c2ccccc21	1	-5	-31	95*	33*	-51
CCCC/C(=N\O)c1c[nH]c2ccccc12	-1	-3	-16	-6	18	2
CC(C)CCNC(=O)c1c(N)n(Cc2ccc3c(c2)OCO3)c2nc3ccccc3nc12	10	129*	3	-98	-2	-12
